Experimental data from the supplement of paper PMC8728848.
The sample as a whole holds a higher share of the strongest signals than the screen did.

How the values were obtained:
Assay in all cases: glycan array binding signal (z-score within array); higher = stronger binding
Details in all cases: glycan notation: IUPAC condensed, linker removed
[1] = biological target: Fuc(a1-2)Gal(b1-3)GalNAc(a1-3)[Fuc(a1-2)]Gal(b1-4)GlcNAc
Summary of the method: (§1)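 Glycan array binding is given as a within-array Z-score, which can be read as non-binding when negative. The arrays, 3228 of them, came from the Consortium for Functional Glycomics database and were retained only where the protein sequence was available. Z-scores were averaged across arrays of the same protein sequence at different concentrations or buffers and across linkers.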

[2] = biological target: Fuc(a1-2)Gal(b1-4)GlcNAc(b1-2)[Fuc(a1-2)Gal(b1-4)GlcNAc(b1-4)]Man(a1-3)[Fuc(a1-2)Gal(b1-4)GlcNAc(b1-2)Man(a1-6)]Man(b1-4)GlcNAc(b1-4)GlcNAc
Summary of the method: as §1

[3] = biological target: Fuc(a1-2)Gal6S(b1-3)GlcNAc6S
Summary of the method: as §1

[4] = biological target: Fuc(a1-2)[Gal(a1-3)]Gal(b1-4)[Fuc(a1-3)]GlcNAc(b1-3)GalNAc
Summary of the method: as §1

[5] = biological target: Fuc(a1-2)[GalNAc(a1-3)]Gal(b1-4)[Fuc(a1-3)]GlcNAc(b1-3)GalNAc
Summary of the method: as §1

[6] = biological target: Fuc(a1-3)[Gal(b1-4)]GlcNAc(b1-4)Gal(b1-4)[Fuc(a1-3)]GlcNAc
Summary of the method: as §1

Gal(a1-2)Gal = biological target: Gal(a1-2)Gal
Summary of the method: as §1

Gal(a1-3)Gal(b1-3)GlcNAc = biological target: Gal(a1-3)Gal(b1-3)GlcNAc
Summary of the method: as §1

[7] = biological target: Gal(a1-4)Gal(b1-3)GlcNAc(b1-2)Man(a1-3)[Gal(a1-4)Gal(b1-3)GlcNAc(b1-2)Man(a1-6)]Man(b1-4)GlcNAc(b1-4)GlcNAc
Summary of the method: as §1

[8] = biological target: Gal(b1-3)GalNAc(a1-3)[Fuc(a1-2)]Gal(b1-4)GlcNAc
Summary of the method: as §1

[9] = biological target: Gal(b1-3)GalNAc(b1-4)Gal(b1-4)Glc
Summary of the method: as §1

[10] = biological target: Gal(b1-3)GlcNAc(b1-3)Gal(b1-4)GlcNAc(b1-3)Gal(b1-4)GlcNAc(b1-2)[Gal(b1-3)GlcNAc(b1-3)Gal(b1-4)GlcNAc(b1-3)Gal(b1-4)GlcNAc(b1-6)]Man(a1-6)[Gal(b1-3)GlcNAc(b1-3)Gal(b1-4)GlcNAc(b1-3)Gal(b1-4)GlcNAc(b1-2)Man(a1-3)]Man(b1-4)GlcNAc(b1-4)[Fuc(a1-6)]GlcNAc
Summary of the method: as §1

[11] = biological target: Gal(b1-4)GlcNAc(b1-3)Gal(b1-4)GlcNAc(b1-2)Man(a1-3)[Gal(b1-4)GlcNAc(b1-3)Gal(b1-4)GlcNAc(b1-2)Man(a1-6)]Man(b1-4)GlcNAc(b1-4)GlcNAc
Summary of the method: as §1

[12] = biological target: Gal(b1-4)GlcNAc(b1-3)Gal(b1-4)GlcNAc(b1-3)Gal(b1-4)GlcNAc(b1-3)Gal(b1-4)GlcNAc(b1-3)Gal(b1-4)GlcNAc(b1-2)[Gal(b1-4)GlcNAc(b1-3)Gal(b1-4)GlcNAc(b1-3)Gal(b1-4)GlcNAc(b1-3)Gal(b1-4)GlcNAc(b1-3)Gal(b1-4)GlcNAc(b1-6)]Man(a1-6)[Gal(b1-4)GlcNAc(b1-3)Gal(b1-4)GlcNAc(b1-3)Gal(b1-4)GlcNAc(b1-3)Gal(b1-4)GlcNAc(b1-3)Gal(b1-4)GlcNAc(b1-2)Man(a1-3)]Man(b1-4)GlcNAc(b1-4)[Fuc(a1-6)]GlcNAc
Summary of the method: as §1

[13] = biological target: Gal(b1-4)GlcNAc(b1-6)Gal(b1-4)GlcNAc
Summary of the method: as §1

Gal3S(b1-4)GlcNAc = biological target: Gal3S(b1-4)GlcNAc
Summary of the method: as §1

Gal3S6S(b1-4)GlcNAc6S = biological target: Gal3S6S(b1-4)GlcNAc6S
Summary of the method: as §1

Gal4S(b1-4)GlcNAc = biological target: Gal4S(b1-4)GlcNAc
Summary of the method: as §1

Gal6P(b1-4)GlcNAc = biological target: Gal6P(b1-4)GlcNAc
Summary of the method: as §1

Gal6S(b1-3)GlcNAc6S = biological target: Gal6S(b1-3)GlcNAc6S
Summary of the method: as §1

Gal6S(b1-4)GlcNAc6S = biological target: Gal6S(b1-4)GlcNAc6S
Summary of the method: as §1

[14] = biological target: GalNAc(b1-4)GlcNAc(b1-2)Man
Summary of the method: as §1

[15] = biological target: GalNAc3S(b1-4)[Fuc(a1-3)]GlcNAc
Summary of the method: as §1

GalNAc4S6S(b1-4)GlcNAc = biological target: GalNAc4S6S(b1-4)GlcNAc
Summary of the method: as §1

[16] = biological target: Glc(a1-6)Glc(a1-6)Glc(a1-6)Glc
Summary of the method: as §1

Glc(b1-6)Glc = biological target: Glc(b1-6)Glc
Summary of the method: as §1

[17] = biological target: GlcNAc(a1-4)Gal(b1-4)GalNAc
Summary of the method: as §1

[18] = biological target: GlcNAc(b1-2)Gal(b1-3)GalNAc
Summary of the method: as §1

[19] = biological target: GlcNAc(b1-3)Gal(b1-4)GlcNAc(b1-2)[GlcNAc(b1-3)Gal(b1-4)GlcNAc(b1-6)]Man(a1-6)[GlcNAc(b1-3)Gal(b1-4)GlcNAc(b1-2)Man(a1-3)]Man(b1-4)GlcNAc(b1-4)GlcNAc
Summary of the method: as §1

[20] = biological target: GlcNAc(b1-3)Gal(b1-4)GlcNAc(b1-3)Gal(b1-4)GlcNAc(b1-2)[GlcNAc(b1-3)Gal(b1-4)GlcNAc(b1-3)Gal(b1-4)GlcNAc(b1-6)]Man(a1-6)[GlcNAc(b1-3)Gal(b1-4)GlcNAc(b1-3)Gal(b1-4)GlcNAc(b1-2)Man(a1-3)]Man(b1-4)GlcNAc(b1-4)[Fuc(a1-6)]GlcNAc
Summary of the method: as §1

[21] = biological target: GlcNAc(b1-4)GlcNAc(b1-4)GlcNAc
Summary of the method: as §1

[22] = biological target: Neu5Ac(a2-3)Gal(b1-3)GlcNAc(b1-2)Man(a1-3)[Neu5Ac(a2-3)Gal(b1-3)GlcNAc(b1-2)Man(a1-6)]Man(b1-4)GlcNAc(b1-4)GlcNAc
Summary of the method: as §1

[23] = biological target: Neu5Ac(a2-3)Gal(b1-3)GlcNAc(b1-3)Gal(b1-3)GlcNAc
Summary of the method: as §1

[24] = biological target: Neu5Ac(a2-3)Gal(b1-3)GlcNAc(b1-3)GalNAc
Summary of the method: as §1

[25] = biological target: Neu5Ac(a2-3)Gal(b1-4)GlcNAc(b1-3)Gal
Summary of the method: as §1

[26] = biological target: Neu5Ac(a2-3)Gal(b1-4)GlcNAc(b1-3)Gal(b1-4)GlcNAc(b1-6)[Gal(b1-3)]GalNAc
Summary of the method: as §1

[27] = biological target: Neu5Ac(a2-3)Gal(b1-4)GlcNAc6S
Summary of the method: as §1

Neu5Ac(a2-6)Gal = biological target: Neu5Ac(a2-6)Gal
Summary of the method: as §1

[28] = biological target: Neu5Ac(a2-6)Gal(b1-4)GlcNAc(b1-2)Man(a1-3)[GlcNAc(b1-4)][Neu5Ac(a2-6)Gal(b1-4)GlcNAc(b1-2)Man(a1-6)]Man(b1-4)GlcNAc(b1-4)GlcNAc
Summary of the method: as §1

[29] = biological target: Neu5Ac(a2-6)Gal(b1-4)GlcNAc(b1-3)Gal(b1-4)[Fuc(a1-3)]GlcNAc(b1-3)Gal(b1-4)[Fuc(a1-3)]GlcNAc
Summary of the method: as §1

[30] = biological target: Neu5Ac(a2-6)GalNAc(b1-4)GlcNAc6S
Summary of the method: as §1

[31] = biological target: Neu5Ac(a2-8)Neu5Ac(a2-8)Neu5Ac(a2-3)Gal(b1-4)Glc
Summary of the method: as §1

[32] = biological target: Neu5Gc(a2-3)Gal(b1-3)[Fuc(a1-4)]GlcNAc
Summary of the method: as §1

B1: MFG-E8 (Mus musculus), P21956 (protein)
chain: MQVSRVLAALCGMLLCASGLFAASGDFCDSSLCLNGGTCLTGQDNDIYCLCPEGFTGLVCNETERGPCSPNPCYNDAKCLVTLDTQRGDIFTEYICQCPVGYSGIHCETETNYYNLDGEYMFTTAVPNTAVPTPAPTPDLSNNLASRCSTQLGMEGGAIADSQISASSVYMGFMGLQRWGPELARLYRTGIVNAWTASNYDSKPWIQVNLLRKMRVSGVMTQGASRAGRAEYLKTFKVAYSLDGRKFEFIQDESGGDKEFLGNLDNNSLKVNMFNPTLEAQYIKLYPVSCHRGCTLRFELLGCELHGCSEPLGLKNNTIPDSQMSASSSYKTWNLRAFGWYPHLGRLDNQGKINAWTAQSNSAKEWLQVDLGTQRQVTGIITQGARDFGHIQYVASYKVAHSDDGVQWTVYEEQGSSKVFQGNLDNNSHKKNIFEKPFMARYVRVLPVSWHNRITLRLELLGC
glycan array binding signal (z-score) [1]: 0.179 | glycan array binding signal (z-score) [2]: 0.01 | glycan array binding signal (z-score) [3]: 8.57 | glycan array binding signal (z-score) [4]: 2.33 | glycan array binding signal (z-score) [5]: 1.65 | glycan array binding signal (z-score) [6]: -0.206 | glycan array binding signal (z-score) (Gal(a1-2)Gal): 0.39 | glycan array binding signal (z-score) (Gal(a1-3)Gal(b1-3)GlcNAc): -0.404 | glycan array binding signal (z-score) [7]: -0.165 | glycan array binding signal (z-score) [8]: -0.266 | glycan array binding signal (z-score) [9]: -0.553 | glycan array binding signal (z-score) [10]: 0.221 | glycan array binding signal (z-score) [11]: 2.48 | glycan array binding signal (z-score) [12]: -0.342 | glycan array binding signal (z-score) [13]: -0.115 | glycan array binding signal (z-score) (Gal3S(b1-4)GlcNAc): -0.46 | glycan array binding signal (z-score) (Gal3S6S(b1-4)GlcNAc6S): 2.81 | glycan array binding signal (z-score) (Gal4S(b1-4)GlcNAc): -0.4 | glycan array binding signal (z-score) (Gal6P(b1-4)GlcNAc): 1.22 | glycan array binding signal (z-score) (Gal6S(b1-3)GlcNAc6S): 3.04 | glycan array binding signal (z-score) (Gal6S(b1-4)GlcNAc6S): 2.98 | glycan array binding signal (z-score) [14]: -0.038 | glycan array binding signal (z-score) [15]: 0.832 | glycan array binding signal (z-score) (GalNAc4S6S(b1-4)GlcNAc): 9.76 | glycan array binding signal (z-score) [16]: -0.038 | glycan array binding signal (z-score) (Glc(b1-6)Glc): 2.4 | glycan array binding signal (z-score) [17]: 5.5 | glycan array binding signal (z-score) [18]: 0.853 | glycan array binding signal (z-score) [19]: -0.881 | glycan array binding signal (z-score) [20]: -0.08 | glycan array binding signal (z-score) [21]: -0.582 | glycan array binding signal (z-score) [22]: -0.096 | glycan array binding signal (z-score) [23]: -1.04 | glycan array binding signal (z-score) [24]: 0.592 | glycan array binding signal (z-score) [25]: 0.469 | glycan array binding signal (z-score) [26]: -0.309 | glycan array binding signal (z-score) [27]: -0.285 | glycan array binding signal (z-score) (Neu5Ac(a2-6)Gal): 0.316 | glycan array binding signal (z-score) [28]: 0.277 | glycan array binding signal (z-score) [29]: -0.437 | glycan array binding signal (z-score) [30]: 3.05 | glycan array binding signal (z-score) [31]: -0.889 | glycan array binding signal (z-score) [32]: 2.55
